Measured values: PubChem BioAssay (NCATS)
Results filed as inconclusive are left out. Values without a mark were called inactive. Active and inactive are the calls of the source. The call rests on the fitted dose curve; in most records, active means well fitted cell-killing curve with a large enough effect; inconclusive means small, poorly fitted or top-dose-only effect; inactive means flat fitted curve, though single readings scatter.
Potency means the concentration at half of the fitted maximal effect.

Experiment: Quantitative highthroughput screen to assess conditional lethalithy of NOMO1 cells grown in RPMI1640 with untreated serum (RPMI+s) (AID 1963876); further: nearly all actives have a fitted effect of over 35% in size
Settings: NOMO1 AML cells in RPMI+serum, CellTiter-Glo viability, 48 h; series mostly up to 45.8 µM; viability: at the top concentration
Excerpt: Assay Provider: Jason Cantor Ph.D.
Department of Biochemistry
University of Wisconsin-Madison, Madison, WI, USA
Chemical screening studies have identified drug sensitivities across hundreds of cancer cell lines but most putative therapeutics fail to translate. Discovery and development of drug candidates in models that more accurately reflect nutrient levels in human blood is a major challenge. Here we performed high-throughput screens in conventional versus Human Plasma-Like Medium (HPLM) to identify compounds that were "missed" when screening using the artificial culture condition. Sets of conditional anticancer compounds spanned phases of clinical development and included non-oncology drugs were assessed. […] We also traced conditional phenotypes for several chemotherapeutics to availability of HPLM-specific metabolites and confirmed others for compounds whose reported targets are encoded by nonessential genes. Our findings establish generalizable strategies for exploiting conditional lethality in HPLM to reveal therapeutic candidates and mechanisms of action in cancer cells.
Described herein are the results of each viability screens against three cell lines: NOMO1 (an acute myeloid leukemia cell line); P12-Ichikawa (a T-cell acute lymphoblastic leukemia); and SEM (a B-cell ALL). Each assay was screened using 3 different cell culture media: homemade human plasma-Like medium with 10% dialyzed fetal bovine serum (HPLM+ds); RPMI1640 with 10% untreated FBS and 5mM glucose (RPMI+s); and RPMI1640 with 10% dialyzed fetal bovine serum and 5 mM glucose (RPMI+ds).
PROTOCOL TABLE (as described by Inglese J, Shamu CE and Guy RK. 2007)
SEQUENCE No. (e.g., 1, 2, 3, etc.); […] (e.g., Cells, Incubation, Reagent, etc.); VALUE and DESCRIPTION.
1; Cells; 5 uL; white, solid bottom 1536-well Greiner assay plate.
2; Compounds; 23 nL; Kalypsis pin tool (Wako USA) equipped with a 1536-well pin head to transfer to the assay plates.
3; Incubation; 48 hours; 37C incubation.
4; Reagent; 3 uL; CellTiter Glo (Promega).
5; Incubation; 5 min, room temperature
6; Detection; Luminescence, Viewlux PerkinElmer.
NOTES (numbers refer to Sequence numbers above)
1. Briefly, 5 ul of cell reagent was dispensed using a Multidrop Combi Dispenser. The NOMO1 and SEM cells were plated at 500 cells/well and the P12-Ichikawa line at 1000 cells/well.
2. After seeding the cells, 23 nL of MIPE 4.1 library compounds (in DMSO) were added to each plate using a Kalypsys 1536 Pintool dispenser. Bortezomib at final concentration of […] and DMSO were added to each plate as positive and negative controls respectively. For each screen, MIPE 4.1 compounds were added over an eleven-point concentration range […] in 3-fold dilutions.
3. Each plate was covered with a stainless steel gasketed lid to prevent evaporation and incubated for 48 hour at 37C, 95% relative humidity, and 5% CO2.
4-5. Three microliter CellTilter-GloTM luminescent substrate mix (Promega) reagent was added to the assay plate and incubated at room temperature for 5 min.
6. The luminescence signal was measured using a ViewLux (PerkinElmer) multiplate reader with a 2 second exposure time per plate. Data for each compound were normalized as percent viability such that measurements for DMSO and the empty well controls in each plate were defined as 100% and 0%, respectively.
With `CC(C)(C)OC(=O)CN(Cc1ccc(Cl)cc1)Cc1ccc([N+](=O)[O-])s1` the “viability” value was 81.2%. In the case of `COc1ccc(C(=O)CC(=O)c2ccc(C(C)(C)C)cc2)cc1`, the “viability” value is reported as 107%. In the case of `COc1ccc(-c2cc3nccn3c(Nc3ncccc3C(N)=O)n2)cc1OC`, the “viability” value is reported as 100%. For `C[C@]12CC[C@@H]3c4ccc(O)cc4C[C@@H](CCCCCCCCCS(=O)CCCC(F)(F)C(F)(F)F)[C@H]3[C@H]1CC[C@H]2O` (stereo not given in full), the “viability” value was 93.7%. With `Cc1c(-c2cccc3c(CCCOc4cccc5ccccc45)c(C(=O)O)n(Cc4cccnc4)c23)c(COc2ccc(N3CCN([S+](=O)([O-])N(C)C)CC3)cc2)nn1C` the “viability” value was 106%. With `O=c1[nH]cnc2[nH]ncc12` the “viability” value was 93.4%. With `C=CC(=O)Nc1cc(NC(=O)c2ccc(C)c(NC(=O)c3ccno3)c2)cc(C(F)(F)F)c1` the “viability” value was 96.9%. For `Cc1cc(SCc2sc(-c3ccc(C(F)(F)F)cc3)nc2C)ccc1OCC(=O)O`, the “viability” value was 94.9%. With `N#Cc1ccc(NC(=O)Nc2ccccc2Br)c2n[nH]nc12` the “viability” value was 102%. With `CC(O)(C#Cc1ccc2c(c1)N(c1nc(N)ncc1Cl)CC2)c1nccs1` (stereo not given) the “viability” value was 94.9%. With `COc1ccc2nc3cc(Cl)ccc3c(Nc3cc(CN4CCCC4)c(O)c(CN4CCCC4)c3)c2n1` the “viability” value was 104%. In the case of `CCOc1cc(C(C)(C)C)ccc1C1=N[C@@](C)(c2ccc(Cl)cc2)[C@@](C)(c2ccc(Cl)cc2)N1C(=O)N1CCN(CC(=O)N2CCOCC2)CC1`, the “viability” value is reported as 104%. In the case of `CCS(=O)(=O)N1CC(CC#N)(n2cc(-c3ncnc4[nH]ccc34)cn2)C1`, the “viability” value is reported as 91.1%. With `CCCCCN(CCC12CC3CC(CC(C3)C1)C2)C(=O)NCCCc1ccncc1` the “viability” value was 98.7%. With `COC(=O)Nc1cc(Nc2cc(NC3CC3)c3ncc(C#N)n3n2)c(Cl)c(N2CCN(C)CC2)c1` the Potency was 9330 nM (active). With `CCCCNc1cc(C(=O)O)cc(S(N)(=O)=O)c1Oc1ccccc1` the “viability” value was 105%. For `COc1ccc(-c2ccc3ncc4c(c3c2)n(-c2ccc(N3CCNCC3)c(C(F)(F)F)c2)c(=O)n4C)cn1`, the Potency was 526 nM (active). For `CC(C)C(C)C=CC(C)C1CCC2C3=CC=C4CC(O)CCC4(C)C3CCC21C` (stereo not given), the “viability” value was 95.5%. In the case of `Nc1ccc(S(=O)(=O)Nc2ncccn2)cc1`, the “viability” value is reported as 107%. With `COc1cc(Nc2nc3ccccc3nc2NS(=O)(=O)c2ccc(NC(=O)c3ccc(C)c(OC)c3)cc2)cc(OC)c1` the “viability” value was 79.1%. For `CN1CC[C@@H](c2c(O)cc(O)c3c(=O)cc(-c4ccccc4Cl)oc23)[C@@H](O)C1`, the Potency was 469 nM (active). For `Fc1ccc(Cl)cc1-c1nc(Nc2ccncc2)c2nccnc2n1`, the “viability” value was 98.8%. With `CC1(C)CC(=O)c2c(C(F)(F)F)nn(-c3ccc(C(N)=O)c(NC4CCC(O)CC4)c3)c2C1` (stereo not given) the Potency was 209 nM (active). For `O=c1c(O)c(-c2ccc(O)cc2O)oc2cc(O)cc(O)c12`, the “viability” value was 91.2%. For `COCCCOc1ccnc(CS(=O)c2nc3ccccc3[nH]2)c1C` (stereo not given), the “viability” value was 108%. With `Cc1ccc(NC(=O)C2(c3ccc4c(c3)OC(F)(F)O4)CC2)nc1-c1cccc(C(=O)O)c1` the Potency was 166 nM (active). With `O=C(C1CCCCC1)N1CC(=O)N2CCc3ccccc3C2C1` (stereo not given) the “viability” value was 83.9%. For `Cc1ccc(Nc2cc(-c3cccc(N4C(=O)c5ccccc5C4=O)c3)ncn2)cc1NS(C)(=O)=O`, the “viability” value was 100%. With `C=C(C)[C@@H]1CC[C@]2(C(=O)O)CC[C@]3(C)[C@H](CC[C@@H]4[C@@]5(C)CC[C@H](O)C(C)(C)[C@@H]5CC[C@]43C)[C@@H]12` the “viability” value was 95.5%. For `Cc1cncc2cccc(S(=O)(=O)N3CCCN(C(=O)CN)C[C@@H]3C)c12`, the Potency was 5900 nM (active). With `CCOc1cc(C=C2C(=O)N(c3ccccc3)N=C2C)cc(Cl)c1OCC(=O)OC` the “viability” value was 99.3%. For `CCCc1cc(=O)[nH]c(=S)[nH]1`, the Potency was 9350 nM (active). With `NC(=O)c1ccc(-c2nc(-c3ccc4c(c3)OCCO4)c(-c3ccccn3)[nH]2)cc1` the “viability” value was 108%. In the case of `Cc1nc2n(c(=O)c1CCN1CCC(c3noc4cc(F)ccc34)CC1)CCCC2`, the “viability” value is reported as 99.7%. In the case of `C[C@@H]1[C@H](O)[C@@H](C)C=CC=CC=CC=CC=CC=CC=C[C@H](O[C@@H]2O[C@H](C)[C@H](O)[C@H](N)[C@@H]2O)C[C@@H]2O[C@](O)(C[C@@H](O)C[C@@H](O)[C@H](O)CC[C@@H](O)C[C@@H](O)CC(=O)O[C@H]1C)C[C@H](O)[C@@H]2C(=O)O`, the “viability” value is reported as 112%. For `COc1cc(F)c(F)c(Nc2ccc(I)cc2F)c1NS(=O)(=O)C1(C[C@H](O)CO)CC1`, the “viability” value was 94.3%. For `CN(C)CCN(Cc1ccc(Cl)cc1)c1ccccn1`, the “viability” value was 105%. For `COc1ccc2nc(S(=O)Cc3ncc(C)c(OC)c3C)[nH]c2c1` (stereo not given), the “viability” value was 104%. With `CC[C@H]1OC(=O)[C@H](C)[C@@H](O[C@H]2C[C@@](C)(OC)[C@@H](O)[C@H](C)O2)[C@H](C)[C@@H](O[C@@H]2O[C@H](C)C[C@H](N(C)C)[C@@H]2O)[C@](C)(OC)C[C@@H](C)C(=O)[C@H](C)[C@@H](O)[C@]1(C)O` the “viability” value was 95.6%. With `O=C(O)c1cc(O)c2c(c1)C(=O)c1cccc(O)c1C2=O` the “viability” value was 104% [at 92.2 µM].
